Source: PubChem BioAssay
Ba CapD inh: Bacillus anthracis CapD inhibitors, primary screen, biochemical, fluorescence intensity | purified CapD enzyme, fluorescence intensity read-out; active compounds read low | AID 492967, 2010 | 140,000 tested, 0.23% active | CapD gamma-glutamyltranspeptidase (Bacillus anthracis Ames Ancestor) | z-score (no concentration beside the values); in the data active = z-score mostly below about -2.9, no sharp cut-off; inactive = mostly above about -1.9
Of the large screens only hits and unclear results are named; the others gave an inactive call. Shown is part of a subset that was picked to be rich in hits.

COc1ccc(NC(=O)CSc2nc(N)c(C#N)c(-c3ccc(F)cc3)c2C#N)cc1	none
O=C(NN1S(=O)(=O)c2ccccc2S1(=O)=O)c1cccc(F)c1	Ba CapD inh -4.1
N=C(N)SCc1c(Cl)cccc1Cl	none
CN(C)/C=C/C(=O)c1ccco1	Ba CapD inh -4.4
COC(=O)C(C)Nc1ccc(C)cc1 (stereo unspecified)	none
O=C(COC(=O)c1ccc2ccccc2n1)NC(c1ccccc1)c1ccccc1	none
CCOC(=O)c1cc(=O)c2cc(I)ccc2o1	none
CCc1cc(C(=O)c2ccc(OC)cc2)c(NC(=O)c2ccc(C(F)(F)F)cc2)s1	none
Ic1ccc(OC2CCCCO2)cc1 (stereo unspecified)	none
N=C1/C(=C\c2cn(CCOc3ccccc3Cl)c3ccccc23)C(=O)N=C2SC=NN12	none
Cc1[nH]c2ccccc2c1CN1CCN(c2ccc(F)cc2)CC1	none
CC(=O)Nc1sccc1C(=O)O	none
O=C(NC1C=CS(=O)(=O)C1)c1ccccc1 (stereo unspecified)	none
COc1cc2[nH]c(=S)nc(Nc3ccc(NC(C)=O)cc3)c2cc1OC	none
O=C(OCn1nnc2ccccc2c1=O)C(c1ccccc1)c1ccccc1	none
CN(C)N=Nc1ccc(S(=O)(=O)NC(=O)Cc2ccccc2)cc1	none
CCc1nc(CN2CCN(c3ccc(F)cc3)CC2)c(C)[nH]1	Ba CapD inh -1.8
Cc1ccc(OCC(=O)O)c(C)c1	none
CN(C(=O)Cn1c(SCc2cccc(F)c2)nc2ccncc21)c1ccccc1	none
COc1ccc(Br)cc1/C=C/C(=O)Nc1ccc(F)cc1F	none
CCN1C(=O)c2ccc(C(=O)Nc3ccc(C(=O)O)cc3)cc2C1=O	none
CN(C)/C=C/C(=N)SCc1c(F)cccc1Cl	Ba CapD inh -3.8
CCc1ccc(NC(=O)C2COc3ccccc3O2)cc1 (stereo unspecified)	none
Cc1c(C)c(C)c(S(=O)(=O)NCCCN2CCOCC2)c(C)c1C	none
O=c1cc(NCc2ccccc2)c2ccccc2o1	none
CCCCn1c(O)c(C#N)c(C)c(N=Nc2ccc(OC)cc2)c1=O	none
CCN=C(N)SCc1c(C)c(C)c(C)c(C)c1C	none
CCOc1cc(/C=C2\SC(=S)N(C(C(=O)O)C(C)C)C2=O)ccc1O (stereo unspecified)	Ba CapD inh -4.8
CN1C(=O)/C(=C\C(=O)c2cccs2)c2ccccc21	none
CC(C)(C)c1ccc(Cn2c(NC(=O)c3ccccc3)nc3ccccc32)cc1	none
Cc1ccc(-c2nc(S(=O)(=O)c3ccc(C)cc3)c(N(C)C)o2)cc1	none
CC1CCN(C(=O)CSc2nc(NCc3ccccc3)c3ccccc3n2)CC1	none
Cc1ccc(C)n1-c1ccc(C(=O)O)c(C(=O)O)c1	Ba CapD inh -8.4
C=CCN1C(=O)NC(=O)/C(=C/C=C/c2ccccc2)C1=O	none
CC(C)C(NC(=O)Cc1c[nH]c2ccccc12)C(=O)N1CCN(Cc2ccc(C(C)(C)C)cc2)CC1 (stereo unspecified)	none
COc1cc2[nH]c(=S)n(N(C(C)=O)C(C)=O)c(=O)c2cc1OC	Ba CapD inh -13
COc1ccc(N2COc3ccc4c(C)cc(=O)oc4c3C2)cc1	none
Cc1ccc(C)n1-c1ccccc1C1C=NNC1=O (stereo unspecified)	Ba CapD inh -4.1
COc1ccc(C2N(Cc3ccccc3)CCN2Cc2ccccc2)c2ccccc12	none
O=C(c1ccccc1)c1cc(Br)ccc1NC(=O)c1cc2ccccc2oc1=O	none
CCC(CC)C(=O)c1c[nH]c(C(=O)NCc2cccc(C(F)(F)F)c2)c1	none
CSC1=N/C(=C/c2cccs2)C(=O)N1	Ba CapD inh -4
O=C(CN(c1cccc(C(F)(F)F)c1)S(=O)(=O)c1ccccc1)Nc1cccc(Br)c1	none
COc1cccc(NC(=S)/N=C(\N)Nc2nc(C)c3ccccc3n2)c1	Ba CapD inh -5.9
NC(=O)c1c(NC(=O)c2cc3cc(Br)ccc3oc2=O)sc2c1CCCC2	none
CCc1nc(C)ccc1OCC(=O)O	Ba CapD inh -5
CCc1ccc(C(=O)c2cc3ccc(O)cc3oc2=O)cc1	none
COCc1cc(=O)n(-c2ccccc2)[nH]1	none
O=C(O)c1cccc(N2CCCC2)c1	none
CSC(=CC(=O)c1ccco1)SC	none
CN1C(=O)/C(=c2/[nH][nH]c(=O)/c2=C\C=C\c2ccccc2)C(=O)c2ccccc21	Ba CapD inh -5.2
COc1ccc(C2/C(=C(\O)c3ccc(C)cc3)C(=O)C(=O)N2c2ccccn2)cc1OC (stereo unspecified)	none
O=C(c1ccccc1)C1C(=O)c2ccccc2C1=O	none
COc1cccc(OCC(=O)Nc2ccc(OC(C)=O)cc2C(=O)O)c1	Ba CapD inh -10
O=C(NN1S(=O)(=O)c2ccccc2S1(=O)=O)c1cc(-c2ccccc2)n[nH]1	none
CC(C)/C=C1\CC/C(=C\c2ccc(Cl)cc2)C1=O	none
CCOC(=O)c1c[nH]c2ccccc2c1=O	none
O=C(c1ccccc1)c1cc2ccc(O)cc2oc1=O	Ba CapD inh -6.3
Cc1cc(C(=O)O)c(C)n1-c1ccc(Cl)cc1	none
O=C(Oc1ccc(N(C(=O)c2ccccc2)S(=O)(=O)c2cccs2)cc1)c1ccccc1	none
COc1cc2[nH]c(=S)n(C3CC3)c(=O)c2cc1OC	none
N#C/C(=N\Nc1cc(C(F)(F)F)cc(C(F)(F)F)c1)C(=O)c1ccco1	none
COC(=O)C(=C/C=C/c1cccs1)C(=O)OC	none
Cc1cc(=O)n(CCc2ccccc2)c(O)c1C#N	none
CCc1nc(C)ccc1OCC(N)=O	none
Cc1ccc(-c2cc(C(N)=O)on2)cc1	Ba CapD inh -5.7
COc1cccc(NC(N)=S)c1	none
CC1=NNC(=O)C1Cc1ccccc1 (stereo unspecified)	none
NC(=O)c1cc(-c2ccc3c(c2)OCO3)no1	none
NC(CC(=O)O)c1ccccc1[N+](=O)[O-] (stereo unspecified)	none
Cn1c(=O)n(C)c2cc(S(=O)(=O)N(Cc3ccccc3)C(=O)c3ccncc3)ccc21	Ba CapD inh -7.6
N#CC(C(=O)c1ccco1)=C1SCCCS1	none
O=S(=O)(NC1CC2CCC1C2)c1cccc(Br)c1 (stereo unspecified)	none
c1ccc2cc(-c3cc4ccccc4[nH]3)ccc2c1	none
CC(=O)N(CCS(=O)(=O)c1ccc(Cl)cc1)Cc1cccs1	none
CCn1c2ccccc2c2cc(CN3CCN(C(=O)OCCOc4ccc([N+](=O)[O-])cn4)CC3)ccc21	none
NS(=O)(=O)c1ccc(CCn2c(-c3ccc4ccccc4c3)csc2=Nc2ccc(F)cc2)cc1	none
CN(C)/C=C/C=C1\CC/C(=C\C=C\N(C)C)C1=O	Ba CapD inh -7.3
O=C(NN1S(=O)(=O)c2ccccc2S1(=O)=O)c1ccc(OCc2ccc(F)cc2)cc1	none
COc1ccc(CCNC(=O)C(F)(F)F)cc1	none
COc1ccc(OC)c(C2C3=C(CC(C)(C)CC3=O)Nc3ncnn32)c1 (stereo unspecified)	none
Cc1ccc(C)n1-c1cccc(C(=O)O)c1	Ba CapD inh -8.6
Cc1ccc(C)n1-c1sccc1C(=O)O	Ba CapD inh -11
COc1ccc(CCNC(=O)C(C(C)C)N2C(=O)c3ccccc3C2=O)cc1 (stereo unspecified)	Ba CapD inh -4.8
CN=C(Nc1ccc(Cl)cc1)c1cccnc1	none
CN(C)/C=C/C=C1\CCc2ccccc2C1=O	none
Cc1ccc(S(=O)(=O)CCc2nc(S(=O)(=O)c3ccc(C)cc3)c(N(C)C)o2)cc1	none
O=C(O)c1ccc(NC(=O)c2ccc3c(c2)C(=O)N(Cc2ccco2)C3=O)cc1	Ba CapD inh -7.6
CCCc1[nH]n(-c2nc3ccccc3s2)c(=O)c1C(C)=Nc1cccc(F)c1	none
NC(=O)c1ccccc1NC(=O)c1cccc(Br)c1	none
CN(C)/C=C/C(=O)c1cc(-c2ccccc2)no1	none
O=C1C2C3c4ccccc4C(c4ccccc43)C2C(=O)N1c1ccc([N+](=O)[O-])cc1 (stereo unspecified)	none
COc1ccc(NC(C)=O)c(C(=O)O)c1	none
COc1ccc(CN2C(=O)c3ccccc3C2=O)cc1	none
CC(=O)N(c1ccc(N(C(C)=O)S(=O)(=O)c2cccs2)cc1)S(=O)(=O)c1cccs1	none
O=C(NCc1ccc2c(c1)OCO2)C(F)(F)F	none
CSC1=N/C(=C/c2ccco2)C(=O)N1	none
Cc1ccc(C)n1-c1sccc1C(=O)CC#N	none
Cc1csc(NC(=O)CSCC(=O)O)c1-c1nc2ccccc2s1	Ba CapD inh -2.4
